Giardia kill: Giardia lamblia killing. activity change, % at 7.66 µM, hits read low. Giardia lamblia trophozoite viability. 340,000 compounds, 0.15% hits; in the data active = activity change below about -80%; inconclusive = between about -30% and that limit;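 note: parasites exposed to compound for two days anaerobically before the ATP read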
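Each well holds 100 Giardia trophozoites and compound. After two days (48 hrs) at 37 deg C in anaerobic conditions, ATP is quantified by luminescence.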
TDP1 block: TDP1 (human) enzyme inhibition; Q9NUW8; recombinant TDP1, AlphaScreen DNA substrate cleavage; Potency, µM (top dose mostly 130 µM), without a hit: top-dose activity change, negative = inhibition, most hits filed as inhibitors; 350,000 compounds, 0.28% hits; AID 485290; note: potency is the fitted concentration of half-maximal effect; nearly all actives have a fitted effect of over 40% in size
Target sequence (Q9NUW8 whole entry, looked up): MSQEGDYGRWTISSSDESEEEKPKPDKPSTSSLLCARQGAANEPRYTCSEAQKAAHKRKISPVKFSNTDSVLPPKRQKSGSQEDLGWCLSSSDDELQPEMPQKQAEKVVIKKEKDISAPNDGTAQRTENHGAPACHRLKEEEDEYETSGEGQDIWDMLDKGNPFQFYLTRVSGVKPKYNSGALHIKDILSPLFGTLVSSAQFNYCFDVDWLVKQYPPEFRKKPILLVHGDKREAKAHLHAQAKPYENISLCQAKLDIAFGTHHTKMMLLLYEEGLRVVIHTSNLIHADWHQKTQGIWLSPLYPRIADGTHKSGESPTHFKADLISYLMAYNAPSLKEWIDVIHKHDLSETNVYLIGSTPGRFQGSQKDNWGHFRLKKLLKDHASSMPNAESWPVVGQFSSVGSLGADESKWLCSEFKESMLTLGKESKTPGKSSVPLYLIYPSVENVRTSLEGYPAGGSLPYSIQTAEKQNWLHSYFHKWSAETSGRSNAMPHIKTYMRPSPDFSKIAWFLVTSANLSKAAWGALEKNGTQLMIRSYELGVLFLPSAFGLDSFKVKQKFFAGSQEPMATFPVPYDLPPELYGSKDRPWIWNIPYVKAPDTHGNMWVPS
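Signal: AlphaScreen proximity between streptavidin donor and anti-FITC acceptor beads on intact substrate. Reaction: Tdp1 1 nM, substrate 15 nM final, 5 min RT after 15 min compound preincubation.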
IL1B secr inh: blocks inflammasome-driven IL-1 beta release | THP-1 LPS/ATP IL-1B secretion, AlphaLISA, 16 h; active compounds read low | activity change, % at 57.5 µM | 360,000 compounds, 4.7% hits; in the data active = activity change below about -50%; inconclusive = mostly about -30% to -49%
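THP-1 cells pretreated 1 hr with compounds (up to 57.5 uM final), then stimulated with LPS (250 ng/mL final) plus ATP (1.25 mM final); secreted IL-1B measured by AlphaLISA after 16 hr, decreased signal indicating inhibition.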
DT40 TDP1 CPT: DT40-hTDP1 cell growth loss with CPT. chicken DT40 Tdp1-/-;hTDP1 cells + 20 nM CPT, ATP luminescence, 48 h. Potency, µM (doses to about 46.2 µM), for inactives: top-dose activity change, negative = growth inhibition, hits mostly inhibitors. 420,000 compounds, 12% hits. AID 686979; note: potency is the fitted concentration of half-maximal effect; nearly all actives have a fitted effect of over 55% in size
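Chicken DT40 Tdp1-/- cells complemented with human TDP1, 400 cells/well, exposed to compounds plus 20 nM camptothecin for at least 48 h at 37 C; viability read as ATP content by CellTiter-Glo luminescence.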
DT40 TDP1 no CPT: qHTS for Inhibitors of human tyrosyl-DNA phosphodiesterase 1 (TDP1): qHTS in cells in absence of CPT; DT40 Tdp1-/- hTDP1 cells, no CPT, ATP luminescence, 48 h; Potency, µM (highest dose often 46.2 µM), inactives show top-dose activity change, negative = growth inhibition, hits mostly inhibitors; 420,000 compounds, 15% hits; AID 686978, 2013; note: potency is the fitted concentration of half-maximal effect; nearly all actives have a fitted effect of over 55% in size
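Stably hTDP1-transfected Tdp1-null chicken DT40 cells were treated with library compounds minus camptothecin and grown for at least 48 hr at 37 °C, after which cellular ATP was quantified by luminescence.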
ELG1 DNA repair: ELG1-dependent DNA repair inhibition; 330,000 compounds, 2.3% hits; Potency, µM (doses to about 46.1 µM), inactives show at the top dose activity change, negative = inhibition, usual class: inhibitors; HEK293T ELG1-luciferase reporter, luminescence, 16 h; DNA damage induced by 5-fluorouridine; AID 504467; note: potency is the fitted concentration of half-maximal effect; nearly all actives have a fitted effect of over 55% in size
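Step one: seed 2,000 cells per well. Step two: pin-transfer compound or DMSO alongside 5-fluorouridine. Step three: incubate 16 hr, 37 °C, 5% CO2. Step four: add ONE-Glo, wait 30 min, read luminescence.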
* = called active by the depositor; ? = inconclusive; . = no result given; [ ] = remark or other dose. A selection: hits, their analogues and other compounds. The true share with any hit is near 19%. Unless noted, calls come from the whole dose curve; as a rule, active = well fitted curve in the direction sought with a large enough effect; inconclusive = small, poorly fitted or top-dose-only effect, or another doubt; inactive = no such curve, though single readings can be large; an effect the other way counts as inactive or inconclusive. % is set by controls: 0 for no effect and ±100 for the full control effect.

SMILES	Giardia kill	TDP1 block	IL1B secr inh	DT40 TDP1 CPT	DT40 TDP1 no CPT	ELG1 DNA repair
CCCN1CCN(CCNC(=O)Nc2ccc(OC)c(OC)c2)CC1	.	7%	.	?	1%	.
COc1cc(/C=N/NC(=O)COc2cc(C)cc(C)c2)ccc1OS(=O)(=O)c1ccc(C)cc1	2	0%	3	16µM*	6.5µM*	?
CC(=O)OCC1OC(C#CC2=CCCCC2)C=CC1OC(C)=O (centres undefined)	.	10%[21 µM]	.	.	.	.
O=C(NCCc1ccc(Cl)cc1)c1ccc(CSCc2ccccc2Cl)o1	.	3%	.	15µM*	16µM*	.
CC(C)N1CCc2c(sc(NC(=O)c3nc4ccccc4s3)c2C(N)=O)C1	-2	7%	-10	13µM*	21µM*	1%
Cc1nc2nc(SCC(=O)Nc3cccc(Cl)c3)nn2c(C)c1Cc1ccccc1	.	3%	.	?	?	.
OCCCNc1cc(-c2ccnc(Nc3cccc(Cl)c3)n2)ccn1	-29	2%	-108*	0.15µM*	0.16µM*	0.58µM*
COc1ccc(C)c2sc(=NC(=O)c3ccc(C(C)=O)cc3)n(C)c12	4	-5%	-11	15µM*	?	?
CCCCC1=NN(C(=O)c2cocc2C)C(O)(C(F)(F)F)C1 (centres undefined)	5	4%[56.1 µM]	-14	?	?	-12%
C[C@@H](NCCCn1ccc(NC(=O)OCc2ccccc2)nc1=O)c1cccc2ccccc12	-14	.	?	?	16µM*	.
Cc1ccc(-n2cc(C(=O)c3cc(Cl)ccc3O)cc(C#N)c2=O)cc1	10	6%	18	21µM*	23µM*	-7%
COc1ccc2cc(S(=O)(=O)N3CCCCC3)ccc2c1S(=O)(=O)N1CCCCC1	-2	3%	-14	21µM*	?	?
CCN(Cc1nc(-c2cccc(C)c2)no1)S(=O)(=O)c1ccc(C)cc1	.	-12%	.	?	?	.
Cc1ccc(-c2csc3ncnc(Oc4ccc5c(C)cc(=O)oc5c4)c23)cc1	9	5%	28	18µM*	?	18µM*
Cc1ccccc1NC(=O)c1cc(C(=O)c2cc(Cl)ccc2O)cn(-c2ccccc2C)c1=O	-12	6%	-8	13µM*	23µM*	21µM*
CCN(CC)CCOc1nnc(-c2ccc(C)cc2)c2ccccc12	6	2%	-57*	?	15µM*	-5%
O=C(NCc1ccco1)c1ccc(CS(=O)c2ccccc2Cl)o1 (centres undefined)	.	.	-13	1%	-19%	.
Cc1ccc(C(=O)OCC(=O)N2c3ccccc3NC(=O)C2(C)C)cc1S(=O)(=O)N1CCCCC1	-22	-7%	-19	?	15µM*	?
COc1ccccc1C(=O)NCC(=O)N=Nc1c(O)n(C(C)C)c2ccccc12	19	2%	-7	?	18µM*	-4%
Cc1ccc(S(=O)(=O)c2cn(Cc3ccccc3)c3cc(N4CCCCC4)c(F)cc3c2=O)cc1	.	6%	.	8.2µM*	16µM*	.
COc1ccc(S(=O)(=O)N2CCOC2CNC(=O)C(=O)NCc2ccco2)cc1OC (centres undefined)	-3	.	-8	-7%	-10%	6%
O=C(CSCc1cnn(-c2ccccc2)c1-n1cccc1)NCc1cccc(Cl)c1	.	11%	.	16µM*	23µM*	.
O=C(Oc1ccccc1Cl)C1CCN(C(=O)c2ccc(F)cc2)CC1	-2	-1%	5	4%	3%	1%
Cc1nc(/N=C(\N)Nc2ccccc2)nc2ccccc12	.	0%	.	.	.	?
CCOc1ccc(OCC)c(Nc2cc(C)nc3nc(C)nn23)c1	-9	-5%	-13	18µM*	?	-6%
SMILES	Giardia kill	TDP1 block	IL1B secr inh	DT40 TDP1 CPT	DT40 TDP1 no CPT	ELG1 DNA repair
Cc1oc(-c2cccc(Br)c2)nc1CSc1nc2ncccc2[nH]1	.	6%	.	?	?	.
Cc1nn(CCC(=O)NNC(=S)NCC(C)C)c(C)c1Br	-3	6%	12	7.3µM*	6.5µM*	-7%
NN=C1c2cc([N+](=O)[O-])ccc2-c2ccc([N+](=O)[O-])cc21	.	9%	.	.	.	-2%
COc1cc2c(cc1OC)C1C(C(=O)Nc3ccccc3N3CCN(C)CC3)c3ccccc3C(=O)N1CC2 (centres undefined)	17	9%	-15	1%	1%	19%
CCc1ccc(NC(=O)CN(c2ccc(C)cc2)S(=O)(=O)c2c(C)nn(C)c2C)cc1	.	2%	.	?	?	.
COc1ccc(C)cc1NC(=O)CSc1nc2ccccc2nc1N1CCOCC1	.	-8%	.	?	23µM*	.
CCN(CC)c1ccc(NC(=O)CSc2nc(-c3cccs3)cc(C(F)(F)F)n2)cc1	.	4%	.	?	?	.
COc1cc([N+](=O)[O-])ccc1N/C=C/C(=O)c1cccs1	?	0%	12	?	?	?
COc1cc(C(C)=O)ccc1OCCN1CCC(Cc2ccccc2)CC1	4	5%	-64*	?	?	5%
COc1ccc(NC(=O)c2cccc(N3CCCS3(=O)=O)c2)cc1	.	5%	.	?	?	.
COc1cccc(C(=O)N2N=C(c3ccccc3)CC2(O)C(F)(F)F)c1 (centres undefined)	-4	2%	-2	3%	?	-6%
COCCNc1nc2c(c(=O)n(C)c(=O)n2C)n1Cc1cccc(C)c1	-11	2%	22	6.5µM*	7.3µM*	21µM*
CCCN1C(=O)C(O)(CC(=O)c2ccc(OC)c(OC)c2)c2ccccc21 (centres undefined)	.	.	.	?	16µM*	.
CCOC(=O)C1CCCN(S(=O)(=O)c2ccc(OC)cc2)C1 (centres undefined)	-4	4%	0	-22%	-15%	-9%
O=S(=O)(Nc1ccc2c(c1)nc1n2CCN(Cc2ccccc2)C1)c1ccc(F)cc1	14	8%	0	26µM*	?	?
COC(=O)c1cn[nH]c1NC(=S)Nc1ccc(C)cc1Cl	0	-1%	19	?	?	?

High-throughput results: PubChem BioAssay, National Center for Advancing Translational Sciences (NCATS)
